From PubChem BioAssay AID576 (NMMLSC, 2007) come the findings set out here.

Molecules are shown by their SMILES. Out of some 24,000 compounds screened, about 150 (0.62%) were called active. This excerpt belongs to a sample that is enriched for actives. Values without a mark were called inactive.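 How the source made its calls: active means fluorescence ratio above 2.44, which is 1 plus 3 SD of all ratios; inconclusive means signal too bright to measure linearly, ratio around 10 or more; inactive means fluorescence ratio below 2.44.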

A short description of this experiment: intrinsic compound fluorescence with Jurkat cells – cell-based, flow cytometry, artefact control for VLA-4 allosteric ligand project, primary screen (AID 576).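 Further: green fluorescence of cells measured with 488 nm excitation and 530 nm emission; tested at 10 µM compound in the well.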 The following applies: compound autofluorescence, hits give high values, 1 = vehicle-only cell background.
As for `Cc1noc(C)c1CSc1nc2cc(S(=O)(=O)N3CCOCC3)ccc2o1`, the fluorescence ratio is 1.05.

`COc1cccc(Nc2nnc(SCC(=O)N3CC(C)OC(C)C3)s2)c1` (stereo unspecified): the fluorescence ratio is 1.02.

For the molecule `COc1ccc(C2CC(c3ccc(Cl)cc3Cl)Nc3nc(N)nn32)cc1OC` (stereo unspecified), the fluorescence ratio is 1.06.

Regarding `CCOc1ccc(N(CC(=O)OC)S(=O)(=O)c2c(C)noc2C)cc1`, the fluorescence ratio was 1.04.

`O=c1[nH][nH]c(=O)c2cc(N3CCCC3)ccc12`: the fluorescence ratio was 1.01.

Turning to `O=C(NCc1ccco1)c1cccn2c(=O)c3cc(Br)ccc3nc12`, the fluorescence ratio is 1.

For the molecule `CCOC(=O)N1CCN(C(=O)c2cn(C)c3ccc(S(=O)(=O)N4CCCC4)cc3c2=O)CC1`, the fluorescence ratio was 1.07.

For the molecule `O=S(=O)(O)CCN1CCOCC1`, the fluorescence ratio is 1.09.

Take `CCOC(=O)c1sc(=S)n(-c2cccc(OC)c2)c1N`: the fluorescence ratio is 1.14.

Consider `CC(C)NC(=O)CCCn1c(=S)[nH]c2cc3c(cc2c1=O)OCO3`, for which the fluorescence ratio was 1.14.

`CCOC(=O)N1CCC(NC(=O)CCc2cn(C)c3ccccc23)CC1`: the fluorescence ratio was 0.96.

On to `CC(C)C[C@H](NC(=O)[C@@H]1O[C@H]1C(=O)O)C(=O)NCCCCN=C(N)N`, for which the fluorescence ratio is 0.97.

On to `Cc1cc(N2C(=O)c3ccc(C(=O)NCc4ccccc4)cc3C2=O)no1`, for which the fluorescence ratio was 1.09.

For the molecule `Cc1ccc(-n2nc3c(c2NC(=O)c2ccc4c(c2)OCO4)CSC3)c(C)c1`, the fluorescence ratio was 0.97.

On to `O=C(Nc1cccnc1)c1ccc2c(c1)OCO2`, for which the fluorescence ratio is 1.06.

Take `Cc1ccc2c(c1)N(CCCC(=O)NCc1cccnc1)C(=O)CO2`: the fluorescence ratio was 1.05.

As to `COCCn1c(=O)[nH]c2cc(C(=O)NCc3cccnc3)ccc2c1=O`, the fluorescence ratio is 1.03.

As to `CCn1ncc(C2=NOC(C(=O)N3CCN(c4ccccc4)CC3)C2)c1C` (stereo unspecified), the fluorescence ratio is 1.1.

Regarding `CCC(=O)N1c2ccc(S(=O)(=O)CCC(=O)N3CCN(c4ccccc4)CC3)cc2CC1C` (stereo unspecified), the fluorescence ratio is 1.09.

For the molecule `CC(C)C(=O)Nc1c(C(=O)c2ccc(F)cc2)oc2ccccc12`, the fluorescence ratio is 0.99.

Take `CCOC(=O)N1CCN(S(=O)(=O)c2cc3c(cc2C)NC(=O)CO3)CC1`: the fluorescence ratio was 1.09.

As for `COc1cccc(NC(=O)C2CCCN2C(=O)OCc2ccccc2)c1` (stereo unspecified), the fluorescence ratio was 1.04.

For the molecule `CCN1CCCC1CNC(=O)Cn1cnc2ccc(S(=O)(=O)N3CCC(C)CC3)cc2c1=O` (stereo unspecified), the fluorescence ratio was 1.05.

On to `Cc1nc(N2CCN(c3ncccn3)CC2)c2oc3ccccc3c2n1`, for which the fluorescence ratio is 1.15.

`N#CC1=C(N)Oc2cc(O)ccc2C1C1CCCCC1` (stereo unspecified): the fluorescence ratio is 1.18.

Consider `CC(C)OCCCNC(=O)C1CC(=O)N(C2CCCCCCC2)C1` (stereo unspecified), for which the fluorescence ratio is 0.98.

Take `CCn1cc(C(=O)NC2CCCCCC2)c(=O)c2cc(S(=O)(=O)N3CCCCC3)ccc21`: the fluorescence ratio was 1.18.

`CCN1CCN(c2ncnc3c2oc2nc(C)c4c(c23)CC(C)(C)OC4)CC1`: the fluorescence ratio was 0.92.

`CC(C)(C)NC(=O)Cn1nnc(-c2ccccc2Cl)n1`: the fluorescence ratio is 3.61 (active).

Regarding `CCN(CC)CCNC(=O)C1c2ccccc2C(=O)N(C)C1c1cn(C)c2ccccc12` (stereo unspecified), the fluorescence ratio is 1.11.

Consider `CCN1C(=O)/C(=C2/Sc3ccccc3N2CCCS(=O)(=O)O)SC1=S`, for which the fluorescence ratio was 1.

For `Cc1cccc(NC(=O)C2CCN(S(=O)(=O)c3cccc4cccnc34)CC2)c1`, the fluorescence ratio was 1.03.

As to `Cc1ccc(NC(=O)CCNS(=O)(=O)c2ccc3c(c2)oc(=O)n3C)cc1C`, the fluorescence ratio is 1.08.

Turning to `CCCCc1nc2c(=O)[nH]c3ccccc3c2o1`, the fluorescence ratio was 1.21.

With `CCOc1nc(OCC)nc(-n2cc(-c3ccccc3)nn2)n1`, the fluorescence ratio was 1.08.

With `COc1cc2c(cc1OC)C(c1ccc(C)o1)CC(=O)N2` (stereo unspecified), the fluorescence ratio is 1.

With `CCOc1ccc(-c2nnc3ccc(SC)nn23)cc1`, the fluorescence ratio was 0.96.

In the case of `O=C(NCc1ccco1)C1CCCN(S(=O)(=O)c2cccc3nonc23)C1` (stereo unspecified), the fluorescence ratio was 1.11.

As for `Cc1ccc(CNC(=O)CN2CCN(Cc3ccc(Cl)cc3)C2=O)cc1`, the fluorescence ratio was 1.03.

Take `CC(c1cccnc1)N(CCN(C)C)C(=O)Nc1ccc(Cl)c(Cl)c1` (stereo unspecified): the fluorescence ratio is 1.09.

Take `CC(=O)Nc1ccc(S(=O)(=O)Nc2nc3n(n2)C(c2ccccc2)CC(=O)N3)cc1` (stereo unspecified): the fluorescence ratio is 1.06.
